Screening data as filed in PubChem.
HGIII-sPLA2 inh = human group III sPLA2 inhibitors, primary screen, biochemical, QFRET, BODIPY PC-A2 liposome substrate. QFRET BODIPY PC-A2 liposome hydrolysis, fluorescence. inhibition, % at 12.2 µM. hit rate 0.56% among 370,000;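 active means inhibition above mean plus 3 SD of compounds lying within the high and low control bounds, cut at about 19% in these data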
PLC-gamma1 inh = PLC-gamma1 enzyme inhibitors, primary screen, biochemical, fluorescence, purified enzyme; 1-phosphatidylinositol 4,5-bisphosphate phosphodiesterase gamma-1 (Homo sapiens), P19174; AID 720700, 2013; inhibition, % at 12.2 µM; fluorogenic substrate; hit rate 0.84% among 370,000; in the data active means inhibition above about 9.5%
PLC-beta3 inh = human PLC-beta3 inhibitors, primary screen, biochemical, fluorescence; 1-phosphatidylinositol 4,5-bisphosphate phosphodiesterase beta-3 (Homo sapiens), Q01970; hit rate 0.18% among 370,000; inhibition, % at 12.2 µM; Purified PLC-beta3, fluorogenic substrate; in the data active means inhibition above about 11%
KLK7 zymogen act = proKLK7 zymogen activators, primary screen, biochemical, fluorescence intensity | Kallikrein-7 (Homo sapiens), P49862 | purified proKLK7, EDANS-DABCYL substrate fluorescence; 100% is mature enzyme control, 0% vehicle | activation, % at 7 µM | hit rate 0.9% among 370,000 | AID 652039, 2013;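 active means activation above the mean of all tested compounds plus 3 SD, computed per campaign excluding outliers beyond control limits, cut at about 13% in these data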
ADAM17 inh = ADAM17 inhibitors, primary screen, biochemical, QFRET. recombinant ADAM17, EDANS/DABCYL FRET peptide cleavage. inhibition, % at 6.95 µM. hit rate 0.83% among 370,000. AID 720648, 2013;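 active means inhibition above the mean of compounds lying between control limits plus 3 SD, set per campaign, cut at about 8.5% in these data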
ADAM10 inh = human ADAM10 inhibitors, primary screen, biochemical, QFRET, HTS; recombinant ADAM10, EDANS/DABCYL FRET peptide cleavage, 3 h; hit rate 0.62% among 370,000; AID 720582, 2013; inhibition, % at 7 µM;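 active means inhibition above a per-campaign cutoff equal to the mean of compounds falling between control-based bounds plus 3 SD, cut at about 20% in these data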
ADAM10 confirm = human ADAM10 inhibitors, confirmation, biochemical, QFRET, triplicate; shares compounds with ADAM10 inh; ADAM10 QFRET peptide cleavage, EDANS fluorescence; inhibition, % at 6.95 µM; hit rate 1% among 2,100; AID 743208, 2013;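 active means inhibition above about 20% chosen separately for each screening run, limit read from the data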
ADAM17 counter = ADAM17 inhibitors, counter-screen for ADAM10 exosite inhibitor project, biochemical, QFRET, high throughput; shares compounds with ADAM10 inh; ADAM17 QFRET peptide cleavage, EDANS fluorescence; inhibition, % at 6.95 µM; hit rate 0.5% among 2,100; AID 743214, 2013;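 active means mean triplicate inhibition above the solvent-only control wells' mean plus 3 SD, cut at about 12% in these data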
ADAM10 counter = ADAM10 inhibitors, counter-screen for ADAM17 exosite inhibitor project, biochemical, FRET, human ADAM10; shares compounds with ADAM17 inh; recombinant ADAM10, EDANS/DABCYL FRET peptide cleavage, 3 h; inhibition, % at 6.95 µM; hit rate 47% among 2,900;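 active means mean inhibition over the triplicate runs exceeds the activity threshold set in the earlier primary screen, cut at about 20% in these data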
ADAM17 confirm = ADAM17 inhibitors, hit retest, confirmation, biochemical, QFRET peptide cleavage; shares compounds with ADAM17 inh; recombinant ADAM17, EDANS/DABCYL QFRET peptide cleavage; inhibition, % at 6.95 µM; hit rate 65% among 2,900;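 active means mean inhibition across replicates above the hit cutoff set in the primary screen, cut at about 8.5% in these data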
Numbers stand for hits; – = inactive; · = no result given. Shown are actives, neighbours in structure and some others; about 3.4% of the full set was active somewhere.

SMILES	HGIII-sPLA2 inh	PLC-gamma1 inh	PLC-beta3 inh	KLK7 zymogen act	ADAM17 inh	ADAM10 inh	ADAM10 confirm	ADAM17 counter	ADAM10 counter	ADAM17 confirm
COC(=O)[C@]12C[C@H](CC(=O)NCCc3ccccc3OC)C(=O)N(Cc3cccc4ccccc34)C1=C[C@H](C(C)C)O[C@@H]2C1CC1	–	–	–	–	11	22	–	–	27	17
c1ccc(CCNc2nc(-c3ccncc3)nc3ccccc23)cc1	–	–	–	–	–	–	·	·	·	·
COc1ccc(CCNC(=O)CN2c3cccc4cccc(c34)S2(=O)=O)cc1	–	–	–	–	–	–	·	·	·	·
CCOC(=O)N1CCN(C(=O)c2ccc(N(Cc3ccc(Cl)cc3)S(C)(=O)=O)cc2)CC1	–	–	–	–	–	–	·	·	·	·
COc1ccc(/C=C2\SC(=O)N(CC(=O)NC3CCS(=O)(=O)C3)C2=O)cc1 (stereo unspecified)	–	–	–	–	–	–	·	·	·	·
COc1ccccc1-c1nnc(SC/C(O)=C(\C#N)c2nc3ccccc3[nH]2)n1C1CCCCC1	–	–	–	–	8.7	28	–	–	–	–
O=C(Nc1cccc2ccccc12)c1ccc(OC(=S)N2CCOCC2)cc1	–	–	–	–	9.7	21	–	–	–	11
Cc1cccc(NC(=O)C2C(c3ccccc3)C2(Cl)Cl)c1 (stereo unspecified)	–	–	–	–	11.4	21.3	–	–	24.4	14.0
O=C(COc1ccccc1)NC(=S)Nc1ccc(Br)cn1	–	–	–	–	–	–	·	·	·	·
COc1ccc(N(CC(=O)NC2CCCC2)S(=O)(=O)c2c(C)[nH]c(=O)[nH]c2=O)cc1	–	–	–	–	–	–	·	·	·	·
Cc1ccc(S(=O)(=O)N2CCN(C(=O)n3ccnc3)CC2)cc1	–	–	–	–	–	–	·	·	·	·
CCOC(=O)CC1COCCN1C(=O)c1ccc2oc(Cc3ccccc3)nc2c1 (stereo unspecified)	–	–	–	–	–	–	·	·	·	·
CSc1nnc(CSCc2ccc(Cl)cc2Cl)n1-c1ccccc1	–	–	–	–	–	23	–	–	·	·
COc1ccccc1NC(=O)c1nn(C)c(C(=O)Nc2ccccc2OC)c1[N+](=O)[O-]	–	–	–	–	–	–	·	·	·	·
COc1cccc(-n2c(-c3ccc4[nH]c(C)c(C)c4c3)n[nH]c2=S)c1	–	–	–	–	14	29	–	–	–	–
CCN(CC)S(=O)(=O)c1ccc(S(=O)(=O)Nc2ccc3c(c2)oc2ccccc23)cc1	–	–	–	–	13.7	32.1	–	–	47.4	25.1
CC(O)(c1ccc(F)c(F)c1)c1nc(-c2ccc(F)c(Cl)c2)cs1 (stereo unspecified)	–	–	–	–	–	22.1	–	–	·	·
Cc1cccc2cc(C#N)c(N3CCC(O)CC3)nc12	–	–	–	–	–	–	·	·	·	·
COC(=O)[C@]12C[C@H](CC(=O)NCc3cccc(C(F)(F)F)c3)C(=O)N(Cc3ccco3)C1=C[C@H](C(C)C)O[C@@H]2C1CC1	–	–	–	–	12	24	–	–	49	24
CCCC1CCC2(CC1)CCC2OC(=O)Nc1cccc(Cl)c1 (stereo unspecified)	–	–	–	·	–	–	·	·	·	·
COc1cc(C(=O)Nc2ccc(S(=O)(=O)N3CCc4ccccc43)cc2)cc(OC)c1OC	–	–	–	–	10.8	26.5	–	–	25.8	16.4
OC(c1ccc(Cl)c(F)c1)c1ncc(-c2cccc(C(F)(F)F)c2)[nH]1 (stereo unspecified)	–	–	–	–	11	32	–	–	26	14
CC(c1nnc(SCC(=O)N2CCc3ccccc32)n1-c1ccc(Cl)cc1)N(C)C (stereo unspecified)	–	–	–	–	–	–	·	·	·	·
CC(=O)Nc1cc2ccccc2oc1=O	–	–	–	–	–	–	·	·	·	·
CC(C)(C)NC(=O)CSc1nc2ccc(NC(=O)CSc3nnnn3Cc3ccccc3)cc2s1	–	–	–	–	9.8	24.6	–	–	22.3	14.1
SMILES	HGIII-sPLA2 inh	PLC-gamma1 inh	PLC-beta3 inh	KLK7 zymogen act	ADAM17 inh	ADAM10 inh	ADAM10 confirm	ADAM17 counter	ADAM10 counter	ADAM17 confirm
CC(O)(c1ccc(F)c(F)c1)c1nc(-c2cc3ccccc3o2)cs1 (stereo unspecified)	–	–	–	–	9.6	27	–	–	36	18
O=C(COC(=O)C1CCN(S(=O)(=O)c2ccc3c(c2)OCCO3)CC1)NC1CCCCC1	–	–	–	–	–	–	·	·	·	·
COc1ccc(-n2c(Cc3cccs3)nnc2SCC(=O)Nc2ccc(OCc3ccccc3)cc2)cc1	–	–	–	–	11.0	21.4	–	–	25.3	16.4
COc1ccc(C=C(c2nc3ccccc3s2)c2nc3ccccc3s2)cc1O	–	–	–	–	8.6	20	–	–	25	14
COc1ccc(C)cc1N(C(=O)c1cccc(F)c1)c1nc2ccccc2s1	–	–	–	–	–	–	·	·	·	·
COc1cc(/C=C/C(=O)O)ccc1OS(=O)(=O)c1c(C)cc(C)cc1C	–	–	–	–	–	–	·	·	·	·
